These results are taken from PubChem BioAssay (NCATS).

Structures are written as SMILES. Records with an inconclusive call do not appear. A call without a number means that no potency is given here. Active and inactive are the calls of the source. Calls come from the whole dose curve; as a rule, active = well fitted cell-killing curve with a large enough effect; inconclusive = small, poorly fitted or top-dose-only effect; inactive = no such curve, though single readings can be large or run the other way.
Potency is the fitted concentration of half-maximal effect.

The assay is described as follows: qHTS of pediatric cancer cell lines to identify multiple opportunities for drug repurposing: Primary screen for NB1643 cells (AID 1347099). Note: nearly all actives have a fitted effect of over 50% in size. To be noted: NB1643 neuroblastoma viability, CellTiter-Glo luminescence, 48 h; series mostly up to 46 µM. From the text: Drug repurposing or repositioning has been offered as a strategy for drug development in oncology programs. This approach has special potential for childhood cancers and other rare or orphan diseases, where the expected return on new drug development has been a disincentive to pharmaceuticals. […] In this project we exploit the poly-pharmacology of drugs to discover new indications via phenotypic screening of a panel of 19 well-characterized cell lines derived from solid tumors seen in children and adolescents. The goal is to identify approved drugs with previously unrecognized anticancer properties that has the potential to reveal new mechanisms and biological processes involved in carcinogenesis or drug resistance. We employed a titration-based paradigm (quantitative high-throughput screening or qHTS), where all compounds were tested at multiple concentrations for their effect on cell viability. Concentration-response curves (CRCs) were derived directly from the primary screen, and both potency and efficacy values were used to identify compounds with robust bioactivity profiles. We screened the NIH Chemical Genomics Center (NCGC) Pharmaceutical Collection (NPC) and Mechanism Interrogation Plate (MIPE) small molecule collections of approved and investigational compounds against these cell lines; and measured metabolically active cells after 48 hours of compound treatment as a proxy for cell viability. […] Assay Submitter: Nathalia J. Martinez, National Center for Advancing Translational Sciences, National Institutes of Health, Rockville, MD, USA; email: natalia.martinez@nih.gov Shen, M et al. Quantitative high-throughput phenotypic screening of pediatric cancer cell lines identifies multiple opportunities for drug repurposing. Oncotarget 2017 Dec 19;9(4):4758-4772. PMID 29435139.
The cells were obtained from University of North Carolina (UNC), Pediatric Preclinical Testing Program (PPT), and Coriell Institute (CI). qHTS cell viability assay: Cells were assayed in growth media at a density of 500-1,000 cells/well. Five microliters of cells were dispensed into 1,536-well, white, solid-bottom, TC-treated plates (Greiner Bio One) using a multidrop dispenser and incubated at 37 degrees C, 5% CO2, under a humidified atmosphere for 5 hours. Twenty-three nanoliters of compounds and controls (neutral control DMSO or positive control bortezomib at final concentration of 2.3 µM) were subsequently transferred by Kalypsys pintool. For primary screens, the MIPE collection was tested at 11-point dilutions (final concentrations range from 0.78 nM to 46 µM) and the NPC collection at 8-point dilutions (final concentrations range from 0.59 nM to 46 µM). Compounds tested in follow-up screens were assayed at 11-point dilutions. Cells were incubated for 48 hours, followed by addition of 3 µL of CellTiter-Glo (Promega). After a 15 min incubation at room temperature, samples were analyzed for luminescence intensity using a ViewLux High-throughput CCD imager equipped with clear filters.
With `CC(=O)[O][Hg][c]1ccccc1`, the Potency is 1.19 µM (active).

As to `COc1ccc(C(c2ccc(OC)cc2)C(Cl)(Cl)Cl)cc1`, the Potency is 42.8 µM (active).

In the case of `O=C(O)COc1ccccc1`, the Potency result is “inactive”.

`Nc1c(Cl)c(Cl)c(Cl)c(Cl)c1Cl`: the Potency result is “inactive”.

`C[C@@H]1O[C@@H](O[C@@H]2C=C3CC[C@@H]4[C@@H](CC[C@]5(C)[C@H](c6ccc(=O)oc6)CC[C@@]45O)[C@@]3(C)CC2)[C@H](O)[C@H](O)[C@H]1O`: the Potency is 0.0833 µM (active).

Take `CC(C)[C@]12O[C@@H]1[C@@H]1O[C@]13[C@]1(O[C@H]1C[C@@H]1C4=C(CC[C@@]13C)C(=O)OC4)[C@H]2O`: the Potency entry was “inactive”.

On to `CC(C)(C)c1cc(C=C(C#N)C#N)cc(Br)c1O`, for which the Potency is 4.69 µM (active).

On to `CC(C)(O)C(=O)Nc1ccc([N+](=O)[O-])c(C(F)(F)F)c1`, for which the Potency was 5.9 µM (active).

Regarding `Cc1c(C(=O)Nc2cccc(C(F)(F)F)c2)cc(-c2ccccc2)n1CCCN1CCOCC1`, the Potency is 23.5 µM (active).

Turning to `Cc1ccc(Cl)c(O)c1`, the Potency entry was “inactive”.

In the case of `CC(C)(O)C=CC(=O)[C@](C)(O)[C@H]1[C@H](O)C[C@]2(C)[C@@H]3CC=C4[C@@H](C=C(O)C(=O)C4(C)C)[C@]3(C)C(=O)C[C@@]12C`, the Potency was 0.0372 µM (active).

`Nc1ccc(Sc2ccc(N)cc2)cc1`: the Potency result is “inactive”.

For the molecule `Cc1ccccc1-n1c(Cn2cnc3c(N)ncnc32)nc2cccc(C)c2c1=O`, the Potency was 0.59 µM (active).

As to `CC[C@@]1(O)C(=O)OCc2c1cc1n(c2=O)Cc2cc3ccccc3nc2-1`, the Potency is 0.0469 µM (active).

For `CC1=C(C(=O)O)N2C(=O)[C@@H](N)[C@H]2SC1`, the Potency entry was “inactive”.

Consider `COC(C)(C)CCCC(C)C/C=C/C(C)=C/C(=O)OC(C)C` (stereo not given), for which the Potency entry was “inactive”.

On to `CCN1CCN(C(=O)Cc2ccc(Nc3ncc(F)c(Nc4ccc(C(=O)Nc5ccccc5Cl)cc4)n3)cc2)CC1`, for which the Potency is 5.9 µM (active).

With `C=CCON=C(C[C@H]1O[C@@H]2O[C@]3(C)CC[C@@H]4[C@H](C)CC[C@@H]([C@H]1C)[C@@]24OO3)[C@H]1O[C@@H]2O[C@]3(C)CC[C@H]4[C@H](C)CC[C@@H]([C@@H]1C)[C@@]24OO3`, the Potency is 0.833 µM (active).

Consider `N=c1c2c(-c3ccccc3)c(-c3ccccc3)n(Cc3ccccc3)c2ncn1C1CCC(O)CC1` (stereo not given), for which the Potency is 4.69 µM (active).

Take `O=C(O)COc1nc(Cl)c(Cl)cc1Cl`: the Potency result is “inactive”.

`CC(=CCCC1=CCC(C2=CC(=O)OC2O)OC1O)CCC1=C(C)CCCC1(C)C` (stereo not given): the Potency result is “inactive”.

`Fc1cc(Br)ccc1CBr`: the Potency entry was “inactive”.

As to `O=C(O)C(Cl)Cl`, the Potency entry was “inactive”.

Consider `CC[N+]1(CCOC(=O)C(O)(c2ccccc2)c2ccccc2)CCCCC1`, for which the Potency entry is “inactive”.

On to `CC=C(C)C(=O)O[C@H]1C(C)=C2[C@@H]3OC(=O)[C@@](C)(O)[C@@]3(O)[C@@H](OC(=O)CCC)C[C@](C)(OC(C)=O)[C@@H]2[C@@H]1OC(=O)CCCCCCC`, for which the Potency was 0.0662 µM (active).

With `C[C@@H]1CC[C@@]2(OC1)O[C@H]1C[C@H]3[C@@H]4CC=C5C[C@@H](O[C@@H]6O[C@H](CO)[C@@H](O[C@@H]7O[C@@H](C)[C@H](O)[C@@H](O)[C@@H]7O)[C@H](O)[C@@H]6O[C@@H]6O[C@@H](C)[C@H](O)[C@@H](O)[C@@H]6O)CC[C@]5(C)[C@@H]4CC[C@]3(C)[C@@H]1[C@H]2C`, the Potency is 5.9 µM (active).

For the molecule `O=c1cccc2n1CC1CNC[C@H]2C1`, the Potency is 5.9 µM (active).

Turning to `CCCCCCCCCC(CC)c1ccc(S(=O)(=O)O)cc1` (stereo not given), the Potency result was “inactive”.

For `Nc1ccc([N+](=O)[O-])cc1`, the Potency entry was “inactive”.

On to `CC(N[C@H]1C[C@H]1c1ccccc1)c1ccc2c(c1)OCCO2` (stereo not given in full), for which the Potency result is “inactive”.

`CC(Cc1ccc(O)cc1)NCC(O)c1cc(O)cc(O)c1` (stereo not given): the Potency result is “inactive”.

`CC1(N2CCC(n3c([C@@H]4CCCNC4)nc4ccccc43)CC2)CCCCCCC1`: the Potency result was “inactive”.

Take `CC1(C)CC/C(=C/c2ccc(Cl)cc2)C1(O)Cn1cncn1` (stereo not given): the Potency entry is “inactive”.

`c1cc2ccc3cccc4ccc(c1)c2c34`: the Potency result was “inactive”.

In the case of `COC(=O)c1cncn1C(C)c1ccccc1` (stereo not given), the Potency entry was “inactive”.

Consider `C=C[C@@H]1CN2CCC1C[C@@H]2[C@@H](O)c1ccnc2ccccc12` (stereo not given in full), for which the Potency is 10.5 µM (active).

For `C[C@@H]1CC[C@H]2[C@@H](C)C(=O)O[C@@H]3O[C@@]4(C)CC[C@H]1[C@]32OO4`, the Potency entry is “inactive”.

On to `O=C(NCC1CCOCC1)c1cnc(Nc2ccc(Cl)cc2Cl)nc1C(F)(F)F`, for which the Potency is 9.35 µM (active).

`CN[C@@H](C)[C@H](O)c1ccccc1`: the Potency result was “inactive”.

In the case of `Oc1ccc2c3c1O[C@H]1c4[nH]c5c(c4C[C@@]4(O)[C@@H](C2)N(CC2CC2)CC[C@]314)C[C@@]1(O)[C@H]2Cc3ccc(O)c4c3[C@@]1(CCN2CC1CC1)[C@H]5O4`, the Potency result was “inactive”.
